The test system of experiment [1] is Wnt5a (protein binding on small-molecule microarray). The experiment can be described thus: Wnt5a binders on small-molecule microarray, primary screen, biophysical, 635/667 nm fluorescence (AID 1142).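 Further: fluorescence read at 667 nm with signal to noise per printed feature.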 Particulars: 635 nm fluorescence, higher = more signal.
Experiment [2] in a line: cell viability in Huh7 cells, primary screen, cytotoxicity control for HCV replication inhibitor project, CellTiter-Glo luminescence, basal, 48 h (AID 1143).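 Further: Huh7 hepatoma cells carrying a hepatitis C replication reporter with no stimulus; test concentration not given here.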 The settings on record: Huh7 HCV replicon, higher = more signal, called active from +8 up or from −8 down. A general note: In ATP-based viability assays light output follows the ATP content of the culture.
Experiment [3] is described as follows: P. aeruginosa biofilm formation inhibitors, primary screen, PAO1 strain, BacTiter-Glo luminescence, LB-PBS (AID 1144). The settings on record: 12 h, higher = more signal.
Experiment [4] in a line: CREB reporter modulators without forskolin, primary screen, cell-based, PC12, CRE-LacZ reporter, unstimulated (AID 1145). The settings on record: no forskolin, luminescence, 4.5 h, higher = more signal, called active from +8 up or from −8 down.
Experiment [5] in a line: CREB reporter modulators under forskolin, primary screen, cell-based, PC12, CRE-LacZ reporter, forskolin-stimulated (AID 1146).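 Further: PC12 cells with 6xCRE LacZ reporter stimulated by forskolin 10 µM; beta-galactosidase reporter signal reflecting CREB driven transcription.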 Particulars: luminescence, 4.5 h, higher = more signal, called active from +8 up or from −8 down.
For experiment [6], the target named is Streptavidin (Streptomyces avidinii) (UniProt P22629). The experiment is described as follows: streptavidin binders on small-molecule microarray, primary screen, artefact control for SMM compound annotation, biophysical, 635/667 nm fluorescence (AID 1147).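 Further: signal reflects streptavidin binding to arrayed compounds as a control protein.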 Particulars: streptavidin binding, higher = more signal.
Chain of Streptavidin (Streptomyces avidinii) (P22629 whole entry, looked up): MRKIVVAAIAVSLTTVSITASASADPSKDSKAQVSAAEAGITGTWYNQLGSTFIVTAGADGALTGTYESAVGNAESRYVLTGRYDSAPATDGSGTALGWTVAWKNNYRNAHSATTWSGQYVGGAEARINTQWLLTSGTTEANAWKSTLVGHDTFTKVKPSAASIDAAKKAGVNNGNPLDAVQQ
A short description of experiment [7]: small-molecule binders of probe aInhba, primary screen, biochemical, small-molecule microarray, 635/667 nm fluorescence (AID 1148).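 Further: score merges 667nm spot fluorescence with signal-to-noise for antibody binding to printed compounds.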 The settings on record: higher = more signal.
Experiment [8] addresses Torsin-1A (Homo sapiens) (UniProt O14656). The experiment is described as follows: torsin A binders from cell lysate, primary screen, small-molecule microarray, wild-type, 635/667 nm (AID 1149). Particulars: COS7 hTOR1A-WT lysate, 635 nm fluorescence, higher = more signal.
Experiment [9] has the same target. The experiment is described as follows: small-molecule binders of mutant TOR1A in lysate, primary screen, cell lysate, small-molecule microarray, COS7 lysate, 635/667 nm fluorescence (AID 1150).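 Further: score pools 667 nm emission and signal to noise measuring lysate protein binding.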 The settings on record: COS7 hTOR1A mutant lysate, 635 nm fluorescence, higher = more signal.
In experiment [10] the test system is Sonic hedgehog protein (Shh). The experiment is described as follows: small-molecule binders of Shh protein, primary screen, biochemical, small-molecule microarray, 635/667 nm fluorescence (AID 1151).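 Further: Shh protein binding to compounds spotted on small-molecule microarray slides; score combines spot fluorescence intensity with signal-to-noise across triplicate slides.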 The settings on record: small-molecule microarray binding, 635 nm fluorescence; higher = more signal.

Active and inactive are the calls of the source. Unless noted, how the calls were made is not given here.

Chain of Torsin-1A (Homo sapiens) (O14656 whole entry, looked up): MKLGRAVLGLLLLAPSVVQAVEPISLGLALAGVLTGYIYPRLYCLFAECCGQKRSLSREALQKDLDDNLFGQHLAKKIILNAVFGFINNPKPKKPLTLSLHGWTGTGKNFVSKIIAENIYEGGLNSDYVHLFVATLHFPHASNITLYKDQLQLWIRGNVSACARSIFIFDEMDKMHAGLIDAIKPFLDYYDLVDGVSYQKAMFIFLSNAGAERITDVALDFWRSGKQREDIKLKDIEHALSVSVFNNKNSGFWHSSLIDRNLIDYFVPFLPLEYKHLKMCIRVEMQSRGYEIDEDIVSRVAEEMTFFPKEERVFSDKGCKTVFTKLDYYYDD

For `CN(C)C(=O)[C@@]1(CCC(=O)OC(C)(C)C)N=C(c2ccc(OCCCO)cc2)O[C@H]1c1ccccc1N=[N+]=[N-]`, the composite z-score in experiment [1] was 1.46; in experiment [6] it was 1.6; in experiment [7] it was 0.277; with Torsin-1A (Homo sapiens) [8], 1.76; in the experiment with Torsin-1A (Homo sapiens) [9], 2.25; in experiment [10], 0.18. For the same compound, the z-score was -1.84 (inactive) in experiment [2], -0.0215 (inactive) in [3], 1.31 (inactive) in experiment [4] and -1.33 (inactive) in [5].

On to `COC(=O)[C@@]1(Cc2ccc(OC)cc2)[C@H]2c3cc(C(=O)N4CCCC4)n(Cc4ccc(C)o4)c3C[C@H]2CN1C(=O)c1ccccc1`, for which the composite z-score in experiment [1] is 0.989; in experiment [6], 0.458; in experiment [7], 0.505; with Torsin-1A (Homo sapiens) [8] it was -1.39; with Torsin-1A (Homo sapiens) [9] it was 0.285; in [10], -0.754. The z-score in experiment [2] is -5.19 (inactive); in [3], -0.101 (inactive); in [4], -0.758 (inactive); in experiment [5] it was -2.15 (inactive).

Consider `COCCOC(=O)N1C(=O)[C@@]2(c3cc(C#Cc4ccc(OC)cc4)ccc31)[C@H](C(=O)N1CCc3cc(OC)c(OC)cc3C1)[C@H]1C(=O)O[C@H](c3ccccc3)[C@H](c3ccccc3)N1[C@@H]2c1ccc(O)cc1`, for which the composite z-score in experiment [1] was 0.783; in experiment [6], 0.802; in experiment [7] it was 1.06; in the experiment with Torsin-1A (Homo sapiens) [8] it was 0.58; with Torsin-1A (Homo sapiens) [9], 0.984; in experiment [10], 0.813. For the same compound, the z-score in [2] is -0.637 (inactive); in [3], 0.693 (inactive); in [4], -0.0688 (inactive); in experiment [5], 0.236 (inactive).

For `C=CCNC(=O)[C@H]1[C@@H]2C(=O)O[C@@H](c3ccccc3)[C@@H](c3ccccc3)N2[C@@H](c2ccc(O)cc2)[C@]12C(=O)N(C(=O)OCCOC)c1ccc(C#CC3(O)CCCCCC3)cc12`, the composite z-score in [1] was 0.195; in experiment [6], -0.179; in experiment [7] it was 0.134; in the experiment with Torsin-1A (Homo sapiens) [8], 0.187; with Torsin-1A (Homo sapiens) [9], 0.331; in experiment [10] it was 0.858. Also, the z-score in [2] is -1.07 (inactive); in [3] it was -0.7 (inactive); in experiment [4], -0.465 (inactive); in experiment [5] it was -0.804 (inactive).

With `C=CCOC(=O)[C@@H]1[C@H]2C(=O)O[C@H](c3ccccc3)[C@H](c3ccccc3)N2[C@H](c2ccc(OCCOC(=O)[C@H]3C[C@H]4C(=O)N[C@@H](Cc5ccccc5)C(=O)N4[C@H]3c3cccc(OCCO)c3)cc2)[C@@]12C(=O)Nc1ccc(I)cc12`, the composite z-score turned out to be 0.776 in [1]; 0.502 in experiment [6]; 0.294 in [7]; 0.787 with Torsin-1A (Homo sapiens) [8]; 0.959 with Torsin-1A (Homo sapiens) [9]; 2.02 in experiment [10]. Further, the z-score was -0.467 (inactive) in [2], -0.787 (inactive) in experiment [3], 6.98 (inactive) in experiment [4] and 11.6 (active) in [5].

With `COc1ccc(C(=O)Nc2ccc3c(c2)[C@]2(O[C@@H](CCO)[C@H]([Si](C)(C)c4ccc(OC)cc4)[C@H]2C)C(=O)N3Cc2ccccc2)cc1`, the composite z-score in experiment [1] is 0.476; in [6], 0.328; in [7], -0.0209; with Torsin-1A (Homo sapiens) [8] it was 0.816; with Torsin-1A (Homo sapiens) [9] it was 0.671; in [10], 1.83. For the same compound, the z-score in [2] is -8.09 (active); in experiment [3], -1.18 (inactive); in experiment [4], 1.82 (inactive); in [5] it was -0.606 (inactive).

For the compound `CC(C)(C)OC(=O)CC[C@]1(C(=O)O)COC(c2ccc(OCCCO)cc2)=N1`, the composite z-score in experiment [1] was -0.0943; in [6] it was 0.142; in experiment [7], -0.0589; with Torsin-1A (Homo sapiens) [8], 0.676; with Torsin-1A (Homo sapiens) [9], 1.08; in [10], -2.07. The z-score was 0.61 (inactive) in experiment [2], 0.178 (inactive) in [3], 0.694 (inactive) in experiment [4] and 0.506 (inactive) in experiment [5].

With `CCCCC(=C=CC[C@H](O)c1ccccc1OCCO)C[C@H](O)c1ccccn1`, the composite z-score was -0.135 in [1]; 0.597 in experiment [6]; -0.0762 in experiment [7]; 0.718 with Torsin-1A (Homo sapiens) [8]; 1.01 in the experiment with Torsin-1A (Homo sapiens) [9]; 1.4 in experiment [10]. Moreover, the z-score in [2] is -0.392 (inactive); in experiment [3], -0.0512 (inactive); in [4], 6.34 (inactive); in experiment [5], -0.872 (inactive).

Regarding `C=CCN1C(=O)[C@@]2(O[C@@H](CCn3cc([C@H](O)c4ccccc4)nn3)[C@H]([Si](C)(C)c3ccc(OC)cc3)[C@H]2C)c2cc(NC(=O)c3ccc(OC)cc3)ccc21`, the composite z-score is 0.192 in [1]; 0.429 in [6]; -0.128 in [7]; -0.0041 in the experiment with Torsin-1A (Homo sapiens) [8]; -0.0819 with Torsin-1A (Homo sapiens) [9]; 1.32 in experiment [10]. Further, the z-score in [2] was -3.14 (inactive); in experiment [3] it was -0.527 (inactive); in experiment [4] it was 3.97 (inactive); in [5], 0.35 (inactive).

Turning to `O=C1c2ccccc2[C@](Cc2ccccc2I)(C(=O)NC2CC2)[C@H](c2ccc(CO)cc2)N1Cc1ccccc1Cl`, the composite z-score in [1] is 0.805; in experiment [6] it was 0.191; in experiment [7] it was 0.168; in the experiment with Torsin-1A (Homo sapiens) [8], 0.501; with Torsin-1A (Homo sapiens) [9], 1.04; in experiment [10], 1. Moreover, the z-score was -0.77 (inactive) in [2], 0.167 (inactive) in experiment [3], 0.468 (inactive) in experiment [4] and -0.159 (inactive) in experiment [5].

`CCCC=C(CCC)[C@@H](NS(=O)(=O)c1ccccc1)c1ccc(C(F)(F)F)cc1`: the composite z-score amounted to 0.135 in experiment [1]; 1.33 in [6]; 0.105 in experiment [7]; 0.354 with Torsin-1A (Homo sapiens) [8]; 0.56 in the experiment with Torsin-1A (Homo sapiens) [9]; 0.0898 in [10]. Besides, the z-score in experiment [2] is -1.21 (inactive); in experiment [3] it was 0.514 (inactive); in experiment [4], 0.0007 (inactive); in experiment [5], 1.11 (inactive).

For `COC(=O)[C@@]1(Cc2ccc(F)cc2)[C@@H]2[C@@H](CC(=O)[C@H]2CC(=O)C(=O)N2CCCC2)CN1C(=O)c1ccccc1`, the composite z-score in experiment [1] is 0.603; in experiment [6], 1.48; in [7], 1.4; with Torsin-1A (Homo sapiens) [8] it was 0.0262; with Torsin-1A (Homo sapiens) [9], 0.666; in [10] it was -0.695. Moreover, the z-score in experiment [2] was -2.93 (inactive); in experiment [3], 0.925 (inactive); in experiment [4], 0.766 (inactive); in experiment [5], 0.526 (inactive).

Regarding `CCC[C@@H]1C[C@@]1(CCC)[C@@H](NC(=O)c1cccs1)c1ccc(Cl)cc1`, the composite z-score was -0.551 in [1]; -0.7 in [6]; -0.211 in experiment [7]; -0.312 in the experiment with Torsin-1A (Homo sapiens) [8]; -0.412 with Torsin-1A (Homo sapiens) [9]; -0.949 in experiment [10]. Further, the z-score in [2] was -2.21 (inactive); in experiment [3], 0.803 (inactive); in [4] it was 1.15 (inactive); in experiment [5], -0.127 (inactive).

As for `CN(C)CCCN1C(=O)[C@@]2(Cc3ccccc31)c1ccccc1C(=O)N(Cc1ccccc1)[C@H]2c1ccc(CO)cc1`, the composite z-score in experiment [1] was -0.173; in experiment [6] it was -0.394; in [7] it was -0.128; with Torsin-1A (Homo sapiens) [8] it was -0.158; in the experiment with Torsin-1A (Homo sapiens) [9], -0.105; in experiment [10], 0.463. For the same compound, the z-score in experiment [2] is -5.06 (inactive); in experiment [3] it was -1.74 (inactive); in experiment [4] it was -0.491 (inactive); in experiment [5], -0.665 (inactive).

The values above are taken from PubChem BioAssay.
